Source: PubChem BioAssay (NCI)
About 79,000 compounds went through this panel and 15% of them were active in at least one assay; those are over-represented in the sample as a whole. Values without a mark were called inactive. Rule as the data show it: active = growth inhibition above about 70%; inactive = the rest.

test: NCI Yeast Anticancer Drug Screen. Data for the cln2 rad14 strain (AID 165);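 also: 0% = growth equal to vehicle treated cultures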; settings: S. cerevisiae cln2 rad14 strain, at 50.0 µM, active compounds read high
In short: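 Compounds are applied to the cln2 rad14 yeast strain, and growth is then compared with that of vehicle-treated cultures to give inhibition.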

| SMILES | growth inhibition [%] |
| --- | --- |
| CO[C@H]1C=CO[C@@]2(C)Oc3c(C)c(O)c4c(O)c(c(CN5CCN(C)CC5)c(O)c4c3C2=O)NC(=O)/C(C)=C\C=C[C@H](C)[C@H](O)C(C)[C@@H](O)C(C)[C@H](OC(C)=O)[C@@H]1C (stereo not given in full) | 54 |
| Cc1ccc2ccccc2c1CC(=O)NN | -25.2 |
| CCOC(=O)c1c(C)nc(C)c(C(=O)OCC)c1-c1ccnc2ccccc12 | -13 |
| O=C(O)Cc1ccc(-c2ccccc2)[nH]1 | -25.8 |
| O=C(Nc1ccc(Cl)cc1)c1ccc(Cl)cc1Cl | -39.1 |
| C=CCc1ccc(OC(=O)Nc2ccc(S(=O)(=O)NC3CCCCC3)cc2)c(OC)c1 | 33.1 |
| O=C(O)C(O)c1ccc(Cl)cc1Cl (stereo not given) | 7.25 |
| COC(=O)c1nc[nH]c1C(=O)OC | 4 |
| O=S(=O)(Nc1ccnn1-c1ccccc1)c1ccc(NC(=S)Nc2ccccc2)cc1 | 27.7 |
| CCn1cc2c(=O)n3ncn(-c4ccc(Br)cc4)c3nc2n1 | -16.4 |
| Oc1ccccc1C=Nc1ccccc1N=Cc1ccccc1O.[Zn] | 26.5 |
| CC(C)C(CN)(c1ccccc1)c1ccccc1 | -59 |
| CS(=O)CC(=N\N)/C(CS(C)=O)=N/N (stereo not given) | -21.4 |
| CC(=O)N(C)c1ccc(NC(=S)NC(=O)c2cccc([N+](=O)[O-])c2)cc1 | -4.15 |
| C[C@@H]1CC[C@]2(C)C3(C)CC[C@]2(OC3=O)[C@@]12CC(c1ccoc1)OC2=O (stereo not given in full) | -7.45 |
